According to the supplement of paper PMC4166925:
± gives the standard deviation of the averaged measurements. Over roughly 33,000 sequences, “E-score (dimensionless, -0.5 to 0.5)” has its median near -0.049; the highest 2% begin near 0.37. The entries come from a sample that favours the highest values as a whole.

system: T1, PmTbr T-box DNA-binding domain (GST fusion); experiment: PBM E-score of 8-mer (E-score (dimensionless, -0.5 to 0.5)); Tbr is Tbrain of the sea star Patiria miniata (Pm) or the sea urchin Strongylocentrotus purpuratus (Sp); higher = stronger binding preference; details: the construct has about 5 more residues each side
T1 sequence: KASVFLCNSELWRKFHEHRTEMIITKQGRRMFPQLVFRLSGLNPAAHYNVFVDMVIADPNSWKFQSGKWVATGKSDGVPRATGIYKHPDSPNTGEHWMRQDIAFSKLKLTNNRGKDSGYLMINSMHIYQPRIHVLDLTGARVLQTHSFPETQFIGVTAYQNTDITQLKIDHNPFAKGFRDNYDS
How it was run: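 Primer extension turned Universal Agilent oligonucleotide arrays double-stranded. They were incubated with 200 nM protein in PBS (pH 7.5); the protein was a GST-fused Tbr T-box DNA-binding domain expressed in BL21 E. coli at 20 °C and purified on glutathione. Every ungapped 8-mer was scored from the scanned, quantified probe intensities, and the Universal PBM Analysis Suite gave each an enrichment E-score averaged over duplicate arrays.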

Sequence	PBM E-score of 8-mer
GCTGTGAA	0.3817 ± 0.0019
GAACTACA	0.0281 ± 0.036
ACCCCGCC	0.119 ± 0.051
AGCCATAG	-0.0194 ± 0.015
ATTACACC	0.349 ± 0.0023
CGCTTGAA	-0.191 ± 0.056
ACTGTTAC	0.118 ± 0.043
ATTAGAAG	-0.226 ± 0.053
CTTGTAGC	0.0941 ± 0.012
AAGGTGAG	0.452 ± 0.0046
CACCTGAC	0.387 ± 0.018
GACCTACC	-0.153 ± 0.0062
GGTAAGTA	-0.0321 ± 0.051
AGGTGTAT	0.328 ± 0.0044
ACTGACAT	0.0983 ± 0.064
AGGCGTTA	0.4486 ± 0.0021
GCTGTTGA	0.0473 ± 0.023
AATCGCGC	0.311 ± 0.024
CTTGGGGA	-0.196 ± 0.039
AATCGCAC	0.381 ± 0.0051
AAGCGCGC	0.106 ± 0.015
CCCAAGCC	-0.228 ± 0.037
AGTGTAAA	0.287 ± 0.081
AGATAGCT	-0.0197 ± 0.1

Sequence	PBM E-score of 8-mer
CCCTTGGA	-0.13 ± 0.033
AGCACTTC	0.313 ± 0.012
AGGTCTGG	0.0461 ± 0.012
GGTACGAC	-0.0493 ± 0.042
ATCGCACG	0.34 ± 0.023
CTTGGCAC	0.352 ± 0.016
CTTCGCAA	0.336 ± 0.028
AGGTGCGG	0.434 ± 0.011
CGTGACGC	0.232 ± 0.0054
ATCTTAAT	-0.171 ± 0.13
CGCTACCA	0.243 ± 0.024
CAAACTGG	0.102 ± 0.039
ATCGACAC	0.398 ± 0.025
ATGTGCTC	-0.297 ± 0.012
CGAAATCG	0.231 ± 0.046
GTAACACA	0.3374 ± 0.0018
TTGCTAAA	0.241 ± 0.078
AAACACCG	0.143 ± 0.013
GTTAAACA	0.00153 ± 0.043
ACACTGAC	0.209 ± 0.018
GGCACCAC	0.225 ± 0.022
GGTGTTGA	0.4746 ± 0.0036
CTTTGCTC	-0.0392 ± 0.02
ACGTGCGG	0.191 ± 0.05

Sequence	PBM E-score of 8-mer
CTGTCAAC	0.338 ± 0.011
TACCCATA	-0.104 ± 0.024
CTTCGCTC	0.00268 ± 0.066
AACACCTA	0.4803 ± 0.0034
CACCAGGG	0.0472 ± 0.096
ATGCTCGG	0.00834 ± 0.022
ATCAGAAG	-0.0178 ± 0.033
CGCACCTA	0.422 ± 0.0048
CTTGCGAA	0.328 ± 0.029
TATGCGAA	0.157 ± 0.0088
CGCCTGTC	0.303 ± 0.026
ACCAACTA	-0.0247 ± 0.12
ACGGTGCA	0.0807 ± 0.013
GAACTATC	-0.095 ± 0.022
CAAGTGTC	0.38 ± 0.031
GCCGACAC	0.382 ± 0.03
CGTTAACG	0.266 ± 0.015
TAGTGACA	0.398 ± 0.0059
CGGTCTTA	-0.0111 ± 0.035
ACTTGTGA	0.411 ± 0.0095
CCACACCC	0.395 ± 0.028
CGAGTGCG	0.225 ± 0.033
CGAGGTCA	0.0395 ± 0.11
ATGTAGAC	-0.237 ± 0.043

Sequence	PBM E-score of 8-mer
CACACCCG	0.426 ± 0.019
CTAGCACA	0.327 ± 0.024
GACTCAGA	-0.213 ± 0.097
AGGCGCGA	0.463 ± 0.0056
CAGCTTGG	0.0903 ± 0.044
GGCGAGCA	-0.102 ± 0.048
ATACCTAA	0.0416 ± 0.058
AAGTGCGA	0.4835 ± 0.00061
AACAGTGC	0.0577 ± 0.058
AACCTGTA	-0.252 ± 0.046
AGTAACAG	0.037 ± 0.085
GGTCGACC	-0.253 ± 0.033
ACACATCG	0.382 ± 0.017
GAGCGAAC	0.0537 ± 0.089
CATTACCA	-0.0668 ± 0.0072
AGGGATAC	-0.319 ± 0.026
CAATCATA	-0.102 ± 0.056
ACACCCCA	0.382 ± 0.015
CCACTTGC	0.158 ± 0.056
AGGCTGAA	-0.124 ± 0.018
CGGGTGCC	0.247 ± 0.024
AAACATTG	-0.0327 ± 0.00054
CGACACCG	0.273 ± 0.033
AAACTCTT	-0.11 ± 0.032

Sequence	PBM E-score of 8-mer
AGAGTTAT	-0.0216 ± 0.013
CCACCTAC	0.273 ± 0.049
CCACTTAC	0.201 ± 0.0076
TGCTCCAA	-0.162 ± 0.04
CGTATTCA	0.165 ± 0.051
AAACATTC	-0.0525 ± 0.037
ATCACGCA	0.167 ± 0.0099
CGACCTGC	0.196 ± 0.043
TACCTTGA	0.00793 ± 0.011
AAAGTGTT	0.429 ± 0.014
ACTCCTTC	0.0419 ± 0.014
AACGCCTC	0.362 ± 0.007
CTTCACGC	0.356 ± 0.04
CAGATGAC	-0.0423 ± 0.069
CCTAAAAC	-0.00751 ± 0.035
CGGGTGTC	0.4001 ± 0.002
CCACCCCG	0.235 ± 0.033
GTCGTCAC	0.3318 ± 0.0028
CGGTGCCA	0.195 ± 0.0034
AGGTGACT	0.31 ± 0.015
ACAACACA	0.347 ± 0.033
ACCATTCG	0.233 ± 0.04
TGTCGACA	0.371 ± 0.0078
